KKLEB tox – cytotoxicity in KKLEB CF airway cells, primary screen, cytotoxicity control for CF NF-kB inhibitor project, cell-based, uHTS, fluorescence assay plates | KKLEB CF airway cells viability, ATPlite luminescence, overnight; hits give low values; cells stimulated with P. aeruginosa culture filtrate | activity change (cytotoxicity), % at 5 µM | actives 0.36% (n = 360,000);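 active means corrected activity change at or below -50% at 5 µM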
C8 TRAIL sens – viability loss with TRAIL in NB7+C8 cells, primary screen, TRAIL sensitizer project, cell-based, ATPlite luminescence. actives 1% (n = 360,000). AID 624354, 2012. inhibition (viability loss, TRAIL sensitization), % at 10 µM;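 active means compounds causing at least 50% loss of cell viability in the single-dose screen, relative to plate controls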
HIF-2a block – HIF-2a reporter inhibitors, primary screen, luminescence, 786-0 RCC cells. actives 0.72% (n = 360,000). 786-0 RCC cells HIF-2a reporter, luciferase luminescence, overnight. inhibition, % at 18.8 µM;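 active means inhibition of the luminescence signal of 40% or more relative to plate controls, in a single-dose primary screen at 18.75 µM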
Peg3 prom inh – Peg3 promoter-driven luciferase inhibitors, primary screen, cell-based, HeLa, luciferase luminescence | HeLa PEG-Prom luciferase reporter, overnight | inhibition, % at 20 µM | actives 1.7% (n = 360,000) | AID 588405, 2011;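 active means inhibition of at least 50% at 20 µM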
PPC-1+TRAIL kill – compounds killing PPC-1 cancer cells with TRAIL present, primary screen, TRAIL potentiator project, ATPLite luminescence, uHTS; PPC-1 cells + TRAIL, ATPLite viability luminescence; cell killing (% activity), % at 4 µM or 5 µM; actives 0.41% (n = 220,000); AID 1443, 2008;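 active means cell killing above 50% in the first pass at 4 µM, then a duplicate retest at 5 µM averaging 50% or more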
CF NFkB inh – inhibitors of PAF-induced NF-kB signaling, primary screen, cell-based, GFP fluorescence, uHTS; inhibition, % at 5 µM; KKLEB NF-kB-GFP reporter, GFP fluorescence overnight; actives 0.86% (n = 360,000); AID 588850, 2011;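 active means at least 50% inhibition at 5 µM, scaled per plate between neutral and stimulator controls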;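 further: PAF is a Pseudomonas aeruginosa culture filtrate used as stimulus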
CF NFkB inh conf – inhibitors of PAF-induced NF-kB signaling, retest, confirmation, cell-based, GFP fluorescence, single concentration | shares compounds with CF NFkB inh | KKLEB CF airway cells, overnight | inhibition, % at 5 µM | actives 64% (n = 1,300); in the data active means inhibition above about 40%;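 further: stimulus PAF is a Pseudomonas aeruginosa filtrate and not platelet activating factor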
Each line names hits and unclear results; the compound was inactive in the other large screens (follow-up assays come after a bar, where shown). Sampled rows, rich in hits. Any-hit rate of the full collection: about 3.1%.

CN(C)c1ccc(-c2nn3c(-c4ccccc4Cl)nnc3s2)cc1	CF NFkB inh 54 | CF NFkB inh conf 68
COc1ccc(-c2ccc(C(=O)Nc3ccc(C(C)C)cc3)c3occc23)c(C)c1	none (no result: PPC-1+TRAIL kill)
CC[C@@H](C(=O)[C@@H](C)[C@@H](O)[C@H](C)[C@@H]1O[C@@H]([C@@H](CC)C(=O)O)CC[C@@H]1C)[C@H]1O[C@]2(C=C[C@@H](O)[C@]3(CC[C@@](C)([C@H]4CC[C@](O)(CC)[C@H](C)O4)O3)O2)[C@H](C)C[C@@H]1C	Peg3 prom inh 101, CF NFkB inh 69 (no result: PPC-1+TRAIL kill) | CF NFkB inh conf 105
O=C1NCCc2c1[nH]c1c(Cl)ccc(Cl)c21	CF NFkB inh 56 | CF NFkB inh conf 71
CC(=O)c1c(C)n(-c2ccc(C)cc2C)c2ccc(O)cc12	CF NFkB inh 65 (no result: PPC-1+TRAIL kill) | CF NFkB inh conf 69
CC(=O)c1ccc(-n2c(C)c(C(C)=O)c3cc(O)ccc32)cc1	CF NFkB inh 56 (no result: PPC-1+TRAIL kill) | CF NFkB inh conf 66
CC(C)(C)OC(=O)NCC(=O)Oc1cc2oc(=O)cc(-c3ccccc3)c2cc1Cl	CF NFkB inh 53 | CF NFkB inh conf 90
CCn1ncc(CN2CCC(C(=O)Nc3cccc(-c4cccc(F)c4)c3)CC2)c1C	none (no result: PPC-1+TRAIL kill)
S=C(Nc1cccc2ccccc12)Nc1cccc2ccccc12	CF NFkB inh 84 (no result: PPC-1+TRAIL kill) | CF NFkB inh conf inactive
COCc1cc(S(=O)c2ccc(Cl)cc2)nc(C)n1 (configuration not stated)	CF NFkB inh 87 | CF NFkB inh conf 83
NC1=NC[C@H](Cc2ccc(O)cc2)N1CCc1cc(C(F)(F)F)cc(C(F)(F)F)c1	none
N#CCCN(CCCN1CCOCC1)CN1C(=O)c2ccccc2C1=O	none (no result: PPC-1+TRAIL kill)
CC1(C(=O)NS(=O)(=O)Cc2ccccc2)CCN1C(=O)C1(c2ccc(Cl)cc2)CCC1 (configuration not stated)	none (no result: PPC-1+TRAIL kill)
CCC1(O)CC2CN(CCc3c([nH]c4ccccc34)C(C(=O)OC)(c3cc4c(cc3OC)N(C=O)C3C(O)(C(=O)OC)C(OC(C)=O)C5(CC)C=CCN6CCC43C65)C2)C1 (configuration not stated)	CF NFkB inh 58.5 (no result: PPC-1+TRAIL kill) | CF NFkB inh conf 92.0
COc1ccc(C(=O)CSC(=S)N2CCCCC2)cc1	none (no result: PPC-1+TRAIL kill)
Cc1cccc(NC(=O)c2ccc([N+](=O)[O-])o2)c1C	none
CC(=O)c1c(C)n(-c2ccccc2)c2ccc(O)cc12	CF NFkB inh 59 | CF NFkB inh conf 72
O=C(C#Cc1ccccc1)Nc1ccc(F)cc1	none (no result: PPC-1+TRAIL kill)
O=C1[C@H](Cc2ccccc2)NCCCC[C@H](c2ccco2)N1Cc1ccccc1	none (no result: PPC-1+TRAIL kill)
O=c1cc(C(F)(F)F)[nH]c2c(C(F)(F)F)cccc12	CF NFkB inh 57 | CF NFkB inh conf inactive
CC1(C)COC(/C=C/c2cccc([N+](=O)[O-])c2)=N1	CF NFkB inh 52 | CF NFkB inh conf inactive
CC(C)Cc1nc(Cl)c(C#N)c2c1CCCC2	none
COc1ccc(Cl)cc1NC(=O)c1nnn(CC(=O)Nc2ccc(OC)c(OC)c2)c1N	CF NFkB inh 50 (no result: PPC-1+TRAIL kill) | CF NFkB inh conf inactive
Cc1cc(Br)cn2c(Cc3ccccc3)c(-c3ccccc3)nc12	none (no result: PPC-1+TRAIL kill)
Cc1nc([N+](=O)[O-])c(Sc2nc3ccccc3n2C)n1Cc1ccccc1	CF NFkB inh 65 | CF NFkB inh conf 56
Cc1ccc(NC(=O)c2ccc(=O)[nH]n2)cc1S(=O)(=O)Nc1ccccc1Cl	none (no result: PPC-1+TRAIL kill)
CC1(O)CC(c2ccc(Cl)cc2)=NN1C(=O)c1ccc(Cl)cc1 (configuration not stated)	CF NFkB inh 58 (no result: PPC-1+TRAIL kill) | CF NFkB inh conf 76
COCCN(C(=O)CSc1nc2ccccc2o1)c1c(N)n(Cc2ccccc2)c(=O)[nH]c1=O	none (no result: PPC-1+TRAIL kill)
Cc1cc(=O)n2cc(-c3ccccc3)nc2[nH]1	none
CCOc1ccc(CCN2C(=S)N([C@@H](Cc3ccc(O)cc3)CN3CCC[C@@H]3CN3C(=S)NC[C@@H]3CC(C)C)C[C@@H]2Cc2ccc(O)cc2)cc1	Peg3 prom inh 100.7, CF NFkB inh 55.4 (no result: PPC-1+TRAIL kill) | CF NFkB inh conf inactive
O=C(COC(=O)c1cncc(Br)c1)NCC12CC3CC(CC(C3)C1)C2	none (no result: PPC-1+TRAIL kill)

Screens (PubChem)
